Unmarked numbers belong to inactive results. Records with an inconclusive call do not appear. A call without a number means that no potency is given here. Calls of active or inactive are those of the source. Calls come from the whole dose curve; as a rule, active = well fitted curve in the direction sought with a large enough effect; inconclusive = small, poorly fitted or top-dose-only effect, or another doubt; inactive = no such curve, though single readings can be large; an effect the other way counts as inactive or inconclusive.
Tests used:
[1] = molecular target: Glutathione peroxidase 1 (Homo sapiens) (UniProt P07203); test: Primary qHTS Assay for Inhibitors of Recombinant Selenoprotein Glutathione Peroxidase 1 (GPX1) (AID 1845191); note: nearly all actives have a fitted effect of over 65% in size
Sequence of Glutathione peroxidase 1 (Homo sapiens) (P07203 whole entry, looked up): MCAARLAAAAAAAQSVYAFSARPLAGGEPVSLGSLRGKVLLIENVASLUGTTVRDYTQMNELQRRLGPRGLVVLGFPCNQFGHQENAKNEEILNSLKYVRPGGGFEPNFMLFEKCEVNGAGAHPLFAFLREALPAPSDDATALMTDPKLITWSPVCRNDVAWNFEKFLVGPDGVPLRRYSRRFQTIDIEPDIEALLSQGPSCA
In short: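 GPX1 10 nM, GR 100 nM, GSH 1 mM, NADPH 0.5 mM, CHP 0.5 mM (final). 30-min cpd preincubation, RT. Ex340/Em450 read t=0, t=15 min.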

[2] = molecular target: Phospholipid hydroperoxide glutathione peroxidase GPX4 (Homo sapiens) (UniProt P36969); test: Primary qHTS Assay for Inhibitors of Recombinant Selenoprotein Glutathione Peroxidase 4 (GPX4) (AID 1845192); note: nearly all actives have a fitted effect of over 65% in size; note: potency is the fitted concentration of half-maximal effect
Sequence of Phospholipid hydroperoxide glutathione peroxidase GPX4 (Homo sapiens) (P36969 whole entry, looked up): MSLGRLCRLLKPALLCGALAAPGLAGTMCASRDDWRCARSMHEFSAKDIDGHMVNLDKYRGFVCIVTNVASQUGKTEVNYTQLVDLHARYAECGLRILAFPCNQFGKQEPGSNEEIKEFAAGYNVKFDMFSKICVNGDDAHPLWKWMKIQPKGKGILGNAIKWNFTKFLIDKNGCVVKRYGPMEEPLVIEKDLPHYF
In short: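 qHTS, GR-coupled: GPX4 200 nM + cpd 30 min RT → GSH 1 mM, NADPH 0.5 mM, GR 100 nM → CHP 0.5 mM start; fluor 340/450 at t0 and t15 min; no-enzyme wells as control.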

[3] = Quantitative High-Throughput drug screen in 47 multiple myeloma cell lines against the NCATS MIPE library collection: FR4_PLB cell viability assay (AID 1918924; note: nearly all actives have a fitted effect of over 35% in size; note: potency is the fitted concentration of half-maximal effect)
In short: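 Relative luminescence from CellTiter-Glo served as the viability signal, referenced to DMSO-treated (100%) and cell-free medium (0%) controls. Treatment lasted 48 hours at 37C with 500 cells per well.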

[4] = Quantitative High-Throughput drug screen in 47 multiple myeloma cell lines against the NCATS MIPE library collection: EJM_DSMZ cell viability assay (AID 1918926; note: nearly all actives have a fitted effect of over 30% in size; note: potency is the fitted concentration of half-maximal effect)
In short: (§1)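 We plated 500 myeloma cells per well, pinned in MIPE 4.0 compounds, and incubated for 48 hours at 37C. ATP was then quantified with CellTiter-Glo, with DMSO and media-only wells defining 100% and 0%.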

[5] = Quantitative High-Throughput drug screen in 47 multiple myeloma cell lines against the NCATS MIPE library collection: AMO1_DSMZ cell viability assay (AID 1918927; note: nearly all actives have a fitted effect of over 30% in size; note: potency is the fitted concentration of half-maximal effect)
In short: as §1

[6] = Quantitative High-Throughput drug screen in 47 multiple myeloma cell lines against the NCATS MIPE library collection: ARP1_JJKsccF8 cell viability assay (AID 1918928; note: nearly all actives have a fitted effect of over 40% in size; note: potency is the fitted concentration of half-maximal effect)
In short: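 CellTiter-Glo luminescence after 48 h exposure gives viability, scaled between DMSO-only (100%) and media-only (0%) controls. Library compounds are pinned onto 500 myeloma cells per well, incubated at 37C with 5% CO2.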

[7] = Quantitative High-Throughput drug screen in 47 multiple myeloma cell lines against the NCATS MIPE library collection: Delta47_JCRB cell viability assay (AID 1918925; note: nearly all actives have a fitted effect of over 45% in size; note: potency is the fitted concentration of half-maximal effect)
In short: as §1

[8] = molecular target: Luciferin 4-monooxygenase (Photinus pyralis) (UniProt P08659); test: Primary firefly luciferase (FLuc) qHTS assay for identification of artifact compounds. (AID 1845220); note: nearly all actives have a fitted effect of over 60% in size
In short: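 qHTS, 15 min compound preincubation with substrate (10 uM luciferin, 10 uM ATP) at RT, then 10 nM FLuc; 5 min; luminescence; % inhibition vs no-enzyme/DMSO controls, 4-parameter Hill fit.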

[9] = Primary fluorescence-based thiol-reactive (MSTI) qHTS assay for identification of artifact compounds. (AID 1845221);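 note: series mostly up to about 54 µM; thiol-reactive compounds lower the probe fluorescence signal; nearly all actives have a fitted effect of over 65% in size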
In short: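 In PBS pH 7.4 with 2% DMSO, each compound met 4 uM MSTI for one hour at ambient temperature, shielded from light, before fluorescence detection.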

[10] = tested on: Nanoluciferase (engineered Oplophorus gracilirostris luciferase); test: Primary Nanoluciferase (NLuc) qHTS assay for identification of artifact compounds. (AID 1845222); note: series mostly up to about 54 µM
In short: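 Luminescence read-out of secreted NLuc in S16 cell conditioned medium (1:55); compounds tested with 15 min RT preincubation, then Nano-Glo substrate 1:100, 5 min. % inhibition vs no-enzyme and DMSO controls, 4-parameter Hill fit.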

[11] = Primary redox qHTS assay for identification of artifact compounds. (AID 1845223)
In short: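 Redox-cycling detection via DTT (250 uM final) oxidation coupled to Amplex Red (25 uM)/HRP (250 mU/mL) in HBSS. 15 min preincubation plus 30 min after DTT, room temperature. Ex/Em 525/598 nm; 4-parameter Hill fit against DMSO and 10 uM DA3003.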

With `NC(=O)C1CCCc2c1[nH]c1ccc(Cl)cc21` (centres undefined) the Potency [1] was “inactive”, the Potency [2] was “inactive” and the Potency [3] was “inactive”. For the same compound, the Potency [4] was “inactive”, the Potency [5] was 14.8 µM (active) and the Potency [6] was “inactive”.

In the case of `Cn1c(=O)c(F)c(Nc2ccc(I)cc2F)c2c(=O)n(C[C@@H](O)CO)cnc21`, the Potency [1] is reported as “inactive”, the Potency [2] is reported as “inactive” and the Potency [3] is reported as “inactive”. For the same compound, the Potency [4] was “inactive”.

In the case of `Cc1c(CCOc2ccc(C(=O)O)cc2)c2cc(Cl)ccc2n1C(c1ccccc1)c1ccccc1`, the Potency [1] is reported as “inactive”, the Potency [3] is reported as “inactive” and the Potency [4] is reported as “inactive”. For the same compound, the Potency [5] was “inactive”.

In the case of `CCN(CC)CCCC(C)Nc1nc(C)cc(Nc2ccc3nc(C)cc(N)c3c2)n1` (centres undefined), the Potency [1] is reported as “inactive”, the Potency [2] is reported as “inactive” and the Potency [7] is reported as 4.69 µM (active). For the same compound, the Potency [5] was “inactive”.

With `c1ccc(-c2nn3c(c2-c2ccnc4cc(OCCN5CCOCC5)ccc24)CCC3)nc1` the Potency [1] was “inactive”, the Potency [2] was “inactive” and the Potency [4] was “inactive”.

With `N#Cc1ccc(C(c2ccc(C#N)cc2)n2cncn2)cc1` the Potency [1] was “inactive”, the Potency [2] was “inactive” and the Potency [3] was 14.8 µM (active). For the same compound, the Potency [4] was “inactive”.

With `Cc1cc(-c2ccc(CC(=O)Nc3ccc(-c4cccnc4)cc3)cc2)ccn1` the Potency [1] was “inactive”, the Potency [2] was “inactive” and the Potency [5] was 18.7 µM (active).

With `Cc1cc([C@@H](C)Nc2ccccc2C(=O)O)c2nc(N3CCOCC3)cc(=O)n2c1` the Potency [1] was “inactive” and the Potency [7] was 2.7 µM (active).

For `Cc1cc2c(F)c(Oc3ncnn4cc(OC[C@@H](C)O)c(C)c34)ccc2[nH]1`, the Potency [1] was “inactive”, the Potency [2] was “inactive” and the Potency [3] was “inactive”. The Potency [7] was 16.6 µM (active) and the Potency [5] was 4.69 µM (active).

For `CCC(C)(C)C(=O)O[C@H]1C[C@@H](C)C=C2C=C[C@H](C)[C@H](CC[C@@H]3C[C@@H](O)CC(=O)O3)[C@H]21`, the Potency [1] was “inactive”, the Potency [2] was “inactive” and the Potency [4] was “inactive”. The Potency [5] was 18.7 µM (active).

With `NC(=O)c1ccc(-c2nc(-c3ccc4c(c3)OCCO4)c(-c3ccccn3)[nH]2)cc1` the Potency [1] was “inactive”, the Potency [2] was “inactive” and the Potency [4] was “inactive”. The Potency [6] was 4.18 µM (active).

With `Oc1cccc(-c2nc(N3CCOCC3)c3oc4ncccc4c3n2)c1` the Potency [1] was “inactive”, the Potency [3] was 0.0762 µM (active) and the Potency [7] was 0.0171 µM (active). The Potency [4] was 6.79 µM (active) and the Potency [5] was 0.171 µM (active).

In the case of `CC(c1cc2ccccc2s1)N(O)C(N)=O` (centres undefined), the Potency [1] is reported as “inactive”, the Potency [2] is reported as “inactive” and the Potency [3] is reported as “inactive”. The Potency [7] was “inactive”, the Potency [4] was “inactive” and the Potency [5] was “inactive”. For the same compound, the Potency [6] was “inactive”.

In the case of `Cc1ccc(-n2nc(C(C)(C)C)cc2NC(=O)Nc2ccc(OCCN3CCOCC3)c3ccccc23)cc1`, the Potency [1] is reported as “inactive”, the Potency [2] is reported as “inactive” and the Potency [7] is reported as 2.64 µM (active). The Potency [4] was 18.7 µM (active) and the Potency [5] was 18.7 µM (active).

In the case of `O=C1[C@H](Cc2ccc(O)cc2)N2C(=O)CCN(C(=O)NCc3ccccc3)[C@H]2CN1Cc1cccc2ccccc12`, the Potency [1] is reported as “inactive”, the Potency [2] is reported as “inactive” and the Potency [6] is reported as 4.18 µM (active).

In the case of `CC(=O)NC(C)c1ccc(Oc2ccc(OC(C)C)cc2)cc1` (centres undefined), the Potency [1] is reported as “inactive”, the Potency [2] is reported as “inactive” and the Potency [6] is reported as 16.6 µM (active).

For `S=C(NCc1ccc2c(c1)OCO2)N1CCN(c2ncnc3c2oc2ccccc23)CC1`, the Potency [1] was “inactive”, the Potency [8] was “inactive” and the Potency [9] was “inactive”. The outcome [10] was “inactive”, the outcome [11] was “inactive” and the Potency [3] was 27 µM (active). The Potency [7] was 1.08 µM (active), the Potency [5] was 2.7 µM (active) and the Potency [6] was 3.03 µM (active).

In the case of `OCCn1cc(-c2cnc3nnn(Cc4ccc5ncccc5c4)c3n2)cn1`, the Potency [2] is reported as 14.3 µM (active), the Potency [8] is reported as “inactive” and the Potency [9] is reported as “inactive”. The outcome [10] was “inactive”, the outcome [11] was “inactive” and the Potency [3] was “inactive”. For the same compound, the Potency [7] was “inactive” and the Potency [5] was “inactive”.

For `CC[C@H](Nc1ncnc2nc[nH]c12)c1nc2cccc(F)c2c(=O)n1-c1ccccc1`, the Potency [2] was “inactive”, the outcome [8] was “inactive [at 11.6 µM]” and the activity change, negative = thiol reactive [9] was 52.7% [at 11.5 µM]. For the same compound, the activity, negative = inhibition [10] was -6.53% [at 11.6 µM], the redox activity (% of DA3003) [11] was 6.84% [at 11.5 µM] and the Potency [3] was 20.9 µM (active). For the same compound, the Potency [7] was 5.26 µM (active), the Potency [4] was 14.8 µM (active) and the Potency [5] was “inactive”. For the same compound, the Potency [6] was 20.9 µM (active).

With `CN[C@@H](C)C(=O)N[C@H]1CCCC[C@H]2CC[C@@H](C(=O)N[C@@H](c3ccccc3)c3cn(CCCCc4ccc(CCCCn5cc([C@@H](NC(=O)[C@@H]6CC[C@@H]7CCCC[C@H](NC(=O)[C@H](C)NC)C(=O)N76)c6ccccc6)nn5)cc4)nn3)N2C1=O` the Potency [1] was “inactive”, the Potency [2] was “inactive” and the Potency [7] was 3.72 µM (active). The Potency [4] was 5.26 µM (active).

In the case of `CC(C)(N)C(=O)N[C@H](COCc1ccccc1)C(=O)N1CCC2(CC1)CN(S(C)(=O)=O)c1ccccc12`, the Potency [2] is reported as “inactive”, the Potency [8] is reported as “inactive” and the Potency [9] is reported as “inactive”. The outcome [10] was “inactive”, the outcome [11] was “inactive” and the Potency [3] was 16.6 µM (active). The Potency [7] was 7.43 µM (active) and the Potency [5] was “inactive”.

For `O=C(C1CC1)N1CC[C@@H](Cn2c(-c3ccc(-c4ccc5occc5c4)cc3)nc3cnccc32)C1`, the Potency [2] was 22.7 µM (active).

For `COCC(=O)NCC=Cc1ccc2ncnc(Nc3ccc(Oc4ccc(C)nc4)c(C)c3)c2c1`, the Potency [3] was 26.4 µM (active) and the Potency [7] was 14.8 µM (active).

With `CCCn1c(=O)c2[nH]c(C34CC5CC3C[C@@H](C5)C4)nc2n(CCC)c1=O` the Potency [2] was “inactive”, the Potency [3] was “inactive” and the Potency [7] was “inactive”. For the same compound, the Potency [4] was 16.6 µM (active), the Potency [5] was 0.0264 µM (active) and the Potency [6] was 9.35 µM (active).

In the case of `CN(C)c1ccc(C2Nc3ccc4ccccc4c3C3=C2C(=O)CC(C)(C)C3)cc1Br` (centres undefined), the Potency [2] is reported as “inactive”, the Potency [8] is reported as “inactive” and the Potency [9] is reported as “inactive”. For the same compound, the outcome [10] was “inactive”, the outcome [11] was “inactive” and the Potency [7] was 2.35 µM (active).

In the case of `CCOc1ccc(Cc2cc([C@@H]3O[C@H](CO)[C@@H](O)[C@H](O)[C@@H]3O)ccc2Cl)cc1`, the Potency [3] is reported as “inactive”, the Potency [7] is reported as “inactive” and the Potency [5] is reported as 14.8 µM (active).

For `O=S(=O)(N=Cc1c(O)ccc2ccccc12)c1cccs1`, the Potency [4] was “inactive”.

For `COc1cc(Oc2ccnc3cc(OC)c(OC)cc23)ccc1NC(=O)NC(C)c1nccs1` (centres undefined), the Potency [2] was “inactive”, the Potency [8] was “inactive” and the Potency [9] was “inactive”. For the same compound, the outcome [11] was “inactive” and the Potency [4] was “inactive”.

— PubChem BioAssay (NCATS)
